This excerpt belongs to a sample that is enriched for hits.
TbREL1 primary: TbREL1 RNA ligase inhibitors, primary screen, biochemical, FRET fluorescence. RNA-editing ligase 1, mitochondrial (Trypanosoma brucei brucei), P86926. TbREL1 RNA ligation. inhibition, % at 9.66 µM. actives 0.49% (n = 89,000);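 active means inhibition above the mean inhibition across all screened compounds plus 3 SD, cut at about 11% in these data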;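 further: 0% = plate median of test wells and 100% = NSC42067 control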
Target sequence (P86926 whole entry, looked up): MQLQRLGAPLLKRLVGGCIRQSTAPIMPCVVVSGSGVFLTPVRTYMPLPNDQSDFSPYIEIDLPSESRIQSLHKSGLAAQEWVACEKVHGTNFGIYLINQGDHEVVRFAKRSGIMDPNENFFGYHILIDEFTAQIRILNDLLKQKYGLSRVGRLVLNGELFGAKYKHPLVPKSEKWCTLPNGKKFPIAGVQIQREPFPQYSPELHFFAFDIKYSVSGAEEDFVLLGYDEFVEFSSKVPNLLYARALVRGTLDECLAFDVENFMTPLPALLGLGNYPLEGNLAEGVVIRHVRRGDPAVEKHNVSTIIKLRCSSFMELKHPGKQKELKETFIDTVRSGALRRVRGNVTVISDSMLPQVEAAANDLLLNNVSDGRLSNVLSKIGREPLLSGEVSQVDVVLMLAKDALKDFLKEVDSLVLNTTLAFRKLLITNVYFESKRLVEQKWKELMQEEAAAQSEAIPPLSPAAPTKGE
TbREL1 confirm: TbREL1 RNA ligase inhibitors, confirmation, biochemical, FRET fluorescence, triplicate. shares compounds with TbREL1 primary. TbREL1 RNA ligation. inhibition, % at 9.66 µM. actives 37% (n = 390). AID 1117282, 2014;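 active means mean inhibition across replicates above a set limit taken from the earlier primary screen, cut at about 11% in these data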;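 further: 0% = REL1 with substrate and DMSO and 100% = REL1 plus control inhibitor NSC42067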
Active calls of the source: *.

SMILES	TbREL1 primary	others
CCn1c2ccccc2c2cc(NC(=O)COC(=O)c3ccccc3F)ccc21	4
Cc1ccc(-c2nn(-c3ccccc3)cc2/C=C/C(=O)O)o1	11*	TbREL1 confirm=4
CCN1C(=NCc2cccc(Cl)c2)N[C@@H](c2cccc(F)c2)C(C(=O)OC)=C1C	7
c1nc(NC[C@@H]2CCCO2)c2cc(-c3ccc4c(c3)OCO4)ccc2n1	-1
CCCN(CC1CC1)C(=O)c1oc(=O)c2ccccc2c1-c1ccc(C)cc1	8
O=C(NCCc1ccccc1)OCc1cn(Cc2ccc(Cl)cc2)nn1	-2
Cc1ccc(OCCOc2ccc(Cl)cc2Cl)c(Br)n1	0
COc1cccc(C(=O)Nc2ccc(F)c(F)c2F)c1	2
C=CCc1ccc(OCCCNCc2ccccc2)c(OC)c1	12*	TbREL1 confirm=10
C=CCNCCOCCOc1ccc(Cl)cc1C(C)(C)C	16*	TbREL1 confirm=19*
Cc1nn(-c2ccccc2)c2sc(C(=O)NC3CCCCCCC3)cc12	8
COc1cccc(C(=O)NCCCNC(=O)c2ccco2)c1	5
CC(C)(C)c1ccc(-c2nnc(SCc3ccccc3)n2Cc2ccco2)cc1	6
COCCCNCCCCOc1ccc(C)cc1[N+](=O)[O-]	3
O=C(Nc1ccc(F)cc1)OCc1cn(Cc2cc(F)ccc2F)nn1	-1
C=CCOC(=O)C(CO)NC(=O)CCCC(=O)O (stereo not drawn)	5
CC(C)c1cc(C(=O)NCc2ccco2)no1	0
COc1cc2c(cc1OC)C(c1ccc(Cl)cc1)=NCC2	2
CN(Cc1ccccc1)S(=O)(=O)c1cccc(C(=O)OCc2cccc(C(F)(F)F)c2)c1	1
Cc1ccc(-n2c(-c3ccccc3)n[nH]c2=S)cc1	-5
CC(=O)c1cnc(N(C)C)s1	0
CCn1c2ccccc2c2cc(NC(=O)COC(=O)c3cc(F)cc(F)c3)ccc21	1
O=C(NCCc1ccccc1)OCc1cn(Cc2ccccc2F)nn1	3
Cc1cnc(C)c(Nc2nc(C(N)Cc3ccc(Cl)cc3)cs2)n1 (stereo not drawn)	11*	TbREL1 confirm=10
COc1ccc(C(=O)C[n+]2ccc3c(c2)nc(Cc2ccccc2)n3C)cc1	9
SMILES	TbREL1 primary	others
COC(=O)c1cnn2c(C)c(Cc3cccc(F)c3)c(C)nc12	16*	TbREL1 confirm=2
C#CCN1C(=O)[C@]2(OCCC=C[C@H]2C)c2ccccc21	-2
Cc1cc(C)cc(NC(=O)NCCCN2CCN(c3ccc(F)cc3)CC2)c1	-1
Cc1cnc(NC(=O)c2ccco2)s1	6
COc1ccc(-n2c(Cc3cccs3)nnc2SCC(=O)Nc2cccc3ccccc23)cc1	-2
O=C(Nc1ccon1)c1ccc(S(=O)(=O)N2CCOCC2)cc1	13*	TbREL1 confirm=5
COc1ccc(CCNC(=O)Cn2ncc3c2-c2cc(C)ccc2OC3)cc1	-3
O=C1c2ccccc2-c2ccc(P(=O)(O)O)cc21	8
C[C@H]1[C@@H](OC(=O)NCc2ccc(Cl)c(Cl)c2)CC[C@@]23CCCN2C(=O)CCC[C@@H]13	-2
CCC(=O)c1ccc(OC(=O)c2cnccn2)cc1	17*	TbREL1 confirm=3
CCC(C(=O)NCc1ccco1)N(C(=O)CNS(=O)(=O)c1ccc(F)cc1)c1ccccc1F (stereo not drawn)	36*	TbREL1 confirm=2
Cc1nc2ccc(NS(=O)(=O)c3ccc(F)cc3F)cc2s1	2
CC(C)CC(=O)NN1CCCCC1	1
C=CCN=C1NC(c2cccc(F)c2)C(C(=O)OC)=C(C)N1Cc1cccc(C(F)(F)F)c1 (stereo not drawn)	11*	TbREL1 confirm=12*
Cc1cc(O)cc(=O)n1-c1cc(F)c(F)c(F)c1	2
CC(C)(C)NC(=O)C(c1cccnc1)N(C(=O)c1cccs1)c1ccc(C(C)(C)C)cc1 (stereo not drawn)	1
CCCC1CCC2(CC1)CCC2OC(=S)Nc1ccc(I)cc1 (stereo not drawn)	4
O=C1c2cc([N+](=O)[O-])ccc2-c2ncccc21	1
Fc1ccc(Cn2ccc3ccc(-c4ccc5ccn(Cc6ccccc6)c5c4)cc32)cc1	4
CC(C)(C)c1ccc(-c2nnc3sc(COc4ccccc4)nn23)cc1	2
